We go through 36 molecules from PubChem BioAssay (NCATS).

Inconclusive results are not listed. A call without a number means that no potency is given here. Calls of active or inactive are those of the source. The call rests on the fitted dose curve; in most records, active means well fitted inhibition curve with a large enough effect; inconclusive means small, poorly fitted or top-dose-only effect; inactive means no such curve, though single readings can be large or run the other way.
Potency means the concentration at half of the fitted maximal effect.

For the first assay, the target named is Retinal dehydrogenase 2 (Homo sapiens) (UniProt O94788). Put plainly: qHTS for Inhibitors of the Aldehyde Dehydrogenase Family (ALDH1A2) Confirmation screens (AID 2061314). Further: nearly all actives have a fitted effect of over 65% in size. The settings on record: ALDH1A2 enzyme inhibition qHTS confirmation; series mostly up to 45.9 µM. (In general: In qHTS, concentration-response curves come from the screen itself.)
`Cc1c(-c2ccccc2)no[n+]1[O-]`: the Potency entry was “inactive”.

Regarding `NC(=O)C1CCN(c2nc(-c3ccc4occc(=O)c4c3)cs2)CC1`, the Potency result is “inactive”.

In the case of `CC(=O)NC(C)c1cc(Cl)c2cccnc2c1O` (stereo not drawn), the Potency was 28.3 µM (active).

On to `O=C(c1ccc(-c2cnc3c(O)cccc3c2)cc1)N1CCNCC1`, for which the Potency result is “inactive”.

As for `NC(=O)C1CCN(c2nc(-c3ccc4c(c3)OCCO4)cs2)CC1`, the Potency entry is “inactive”.

On to `Cc1cc(C)nc(NC(=S)N2CCN(c3ccc4nsnc4c3)CC2)c1`, for which the Potency is 6.34 µM (active).

On to `Cc1ccc(-c2cc(C(=O)Nc3cccc(S(N)(=O)=O)c3)c3ccccc3n2)cc1C`, for which the Potency result is “inactive”.

For the molecule `Nc1ncc(-c2cccc(-c3nn4c(=O)cc(N5CCNCC5)nc4s3)c2)cn1`, the Potency is 11.3 µM (active).

On to `COc1ccc(C2Nc3ccccc3C(=O)N2Cc2cccnc2)cc1COc1ccc(NC(C)=O)cc1` (stereo not drawn), for which the Potency is 10.1 µM (active).

As for `CNc1oc(-c2ccc3c(c2)OCCO3)nc1C#N`, the Potency entry is “inactive”.

Take `COc1ccc(C(=O)N(Cc2ccco2)Cc2cccs2)c(O)c1`: the Potency was 22.5 µM (active).

As to `CC(CC(C)O[C@@H]1O[C@H](CO)[C@@H](O)[C@H](O)[C@H]1O)OC(=O)/C=C/c1ccc(O)cc1` (stereo partly drawn), the Potency result is “inactive”.

For the molecule `COc1ccc(C2Nc3ccccc3C(=O)N2Cc2ccccc2)cc1COc1ccc(C)cc1` (stereo not drawn), the Potency was 5.65 µM (active).

In the case of `N#Cc1c(-c2cccc(O)c2)no[n+]1[O-]`, the Potency was 2.52 µM (active).

Regarding `CC(C)(O)C1CC=C(C(=O)OCC2OC(Oc3c(O)cc(C(=O)O)cc3O)C(O)C(O)C2O)CC1` (stereo not drawn), the Potency result is “inactive”.

Turning to `O=C1c2ccccc2NC(c2ccc(-c3ccc(F)cc3)o2)N1O` (stereo not drawn), the Potency is 12.7 µM (active).

`COc1ccc(C2Nc3ccccc3C(=O)N2Cc2ccccc2)cc1COc1ccccc1OC` (stereo not drawn): the Potency was 8.96 µM (active).

On to `O=[S+]([O-])(NCC#CCSc1nnc(-c2cccc3ccccc23)o1)c1ccc(F)cc1`, for which the Potency entry was “inactive”.

`O=S(=O)(Nc1cc(O)cc2cccnc12)c1ccc(Cl)s1`: the Potency was 2.01 µM (active).

As for `COc1cc2ncc(-c3ccccc3)nc2cc1OC`, the Potency entry is “inactive”.

In the next assay the target is Retinaldehyde dehydrogenase 3 (Homo sapiens) (UniProt P47895). In words: qHTS for Inhibitors of the Aldehyde Dehydrogenase Family (ALDH1A3) Primary screen (AID 2061315). The settings on record: ALDH inhibition qHTS; series mostly up to 56 µM.
For `N#CNC(=O)c1ccc(-n2cccc2/C=C2\NC(=O)N(CC(=O)Nc3cccc(F)c3)C2=O)cc1`, the Potency entry is “inactive”.

Take `CCOC(=O)c1c(-c2ccccc2)no[n+]1[O-]`: the Potency result is “inactive”.

Regarding `Cc1c(-c2ccccc2)no[n+]1[O-]`, the Potency entry was “inactive”.

Take `NC(=O)C1CCN(c2nc(-c3ccc4occc(=O)c4c3)cs2)CC1`: the Potency result is “inactive”.

With `CC(=O)NC(C)c1cc(Cl)c2cccnc2c1O` (stereo not drawn), the Potency result was “inactive”.

Regarding `c1cn2cc(-c3ccc4cn[nH]c4c3)nc(Nc3ccc(N4CCOCC4)cc3)c2n1`, the Potency entry is “inactive”.

Take `O=C(Nc1ncc([N+](=O)[O-])s1)c1ccccc1O`: the Potency was 2 µM (active).

Consider `O=C(O)CN1C(=O)N/C(=C\c2cccn2-c2ccc(P(=O)(O)O)cc2)C1=O`, for which the Potency result is “inactive”.

In the case of `O=C(c1ccc(-c2cnc3c(O)cccc3c2)cc1)N1CCNCC1`, the Potency entry is “inactive”.

For the molecule `O=c1[nH]c(CN2CCOCC2)nc2sc3c(c12)CCC3`, the Potency entry was “inactive”.

In the case of `Cc1nnc(CN(C)c2ncnc3ccc(-c4ccc5c(c4)OCO5)cc23)o1`, the Potency entry is “inactive”.

Regarding `NC(=O)C1CCN(c2nc(-c3ccc4c(c3)OCCO4)cs2)CC1`, the Potency entry is “inactive”.

Regarding `CC(C)(C)Nc1nc(C#N)nc(Nc2ccccc2)n1`, the Potency entry is “inactive”.

As for `CN(C)c1cccc(-c2csc(N3CCC(C(N)=O)CC3)n2)c1`, the Potency entry was “inactive”.

With `Cc1ccc(-c2cc(C(=O)Nc3cccc(S(N)(=O)=O)c3)c3ccccc3n2)cc1C`, the Potency result was “inactive”.

Consider `Cc1ccc(-c2no[n+]([O-])c2C#N)cc1`, for which the Potency result is “inactive”.

As for `Nc1ncc(-c2cccc(-c3nn4c(=O)cc(N5CCNCC5)nc4s3)c2)cn1`, the Potency entry is “inactive”.

`COc1ccc(C2Nc3ccccc3C(=O)N2Cc2cccnc2)cc1COc1ccc(NC(C)=O)cc1` (stereo not drawn): the Potency entry is “inactive”.

For `CNc1oc(-c2ccc3c(c2)OCCO3)nc1C#N`, the Potency entry is “inactive”.

For the molecule `COc1ccc(C(=O)N(Cc2ccco2)Cc2cccs2)c(O)c1`, the Potency result was “inactive”.

Turning to `CC(CC(C)O[C@@H]1O[C@H](CO)[C@@H](O)[C@H](O)[C@H]1O)OC(=O)/C=C/c1ccc(O)cc1` (stereo partly drawn), the Potency entry was “inactive”.

For the molecule `COc1ccc(C2Nc3ccccc3C(=O)N2Cc2ccccc2)cc1COc1ccc(C)cc1` (stereo not drawn), the Potency entry is “inactive”.

On to `N#Cc1c(-c2cccc(O)c2)no[n+]1[O-]`, for which the Potency entry was “inactive”.

For the molecule `Cc1noc(C)c1-c1ccc2ncnc(NCc3ccc(F)cc3)c2c1`, the Potency entry was “inactive”.

Turning to `Cc1c(Cl)cccc1NS(=O)(=O)c1cc2c(cc1F)NC(=O)CC2`, the Potency result is “inactive”.

For the molecule `CC(C)(O)C1CC=C(C(=O)OCC2OC(Oc3c(O)cc(C(=O)O)cc3O)C(O)C(O)C2O)CC1` (stereo not drawn), the Potency entry is “inactive”.

Take `O=C1c2ccccc2NC(c2ccc(-c3ccc(F)cc3)o2)N1O` (stereo not drawn): the Potency entry is “inactive”.

`COc1ccc(C2Nc3ccccc3C(=O)N2Cc2ccccc2)cc1COc1ccccc1OC` (stereo not drawn): the Potency result is “inactive”.

As for `O=[S+]([O-])(NCC#CCSc1nnc(-c2cccc3ccccc23)o1)c1ccc(F)cc1`, the Potency entry was “inactive”.

In the case of `Cc1cc(C)nc(NC(=S)N2CCN(c3cncc4ccccc34)CC2)c1`, the Potency result is “inactive”.

On to `COc1ccc(-c2csc(NC(=O)c3ccncc3NS(=O)(=O)c3ccc(C)cc3)n2)cc1`, for which the Potency result was “inactive”.

`Cc1noc(C)c1N[S+](=O)([O-])c1ccc(NC(=O)Cc2ccc(Cl)c(Cl)c2)cc1`: the Potency result is “inactive”.

Turning to `O=C1CCc2cc(S(=O)(=O)Nc3cc(F)cc(Cl)c3)c(F)cc2N1`, the Potency entry is “inactive”.
